The molecules below were run against T1, Aspartate--tRNA(Asp/Asn) ligase (Mycobacterium tuberculosis (strain ATCC 25618 / H37Rv)) (UniProt P9WFW3) (assay: Assay for Asp RNA synthetase-1 from Mycobacterium tuberculosis). Settings: 30 µM.
T1 sequence (whole entry): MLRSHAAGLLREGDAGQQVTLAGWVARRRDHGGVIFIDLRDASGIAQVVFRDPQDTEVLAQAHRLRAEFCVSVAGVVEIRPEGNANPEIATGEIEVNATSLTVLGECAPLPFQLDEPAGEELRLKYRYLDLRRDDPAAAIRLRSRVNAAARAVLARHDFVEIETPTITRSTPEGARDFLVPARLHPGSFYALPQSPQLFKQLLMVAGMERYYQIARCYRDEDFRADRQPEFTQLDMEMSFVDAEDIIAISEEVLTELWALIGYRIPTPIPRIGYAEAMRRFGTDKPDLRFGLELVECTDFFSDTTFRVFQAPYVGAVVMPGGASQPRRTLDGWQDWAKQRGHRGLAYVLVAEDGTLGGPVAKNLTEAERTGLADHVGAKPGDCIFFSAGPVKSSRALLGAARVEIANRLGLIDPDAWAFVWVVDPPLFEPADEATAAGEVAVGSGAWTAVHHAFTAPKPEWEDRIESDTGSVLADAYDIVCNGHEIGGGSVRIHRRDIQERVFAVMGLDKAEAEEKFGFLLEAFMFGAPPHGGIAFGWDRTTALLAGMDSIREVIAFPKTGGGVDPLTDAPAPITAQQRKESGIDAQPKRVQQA
Type: functional
Design: scale not given: in the data most compounds retested in dose-response had high values
`Cc1cc(C)n(-c2ccc(CNCc3ccc(OC(C)C)cc3)cn2)n1` was tested, and the Percent Effect was -4.39%. `Cc1nnc(CCNC2CCN(c3ncnc4c(C)csc34)CC2)s1` showed a Percent Effect of 0.208%. For `CCn1cc(S(=O)(=O)N(C)Cc2c(Br)cnn2CC)c(C)n1`, the Percent Effect was 3.54%. `CCc1ccc(C(=O)N2CCCC(c3noc(CC)n3)C2)o1` (stereo not given) showed a Percent Effect of -2.33%. With `Cc1cc2ccccc2n1CCC(=O)NCc1ncc[nH]1` the Percent Effect was -0.164%. Work on `Cc1cccc(CN2C[C@@H]3COC[C@]3(CNC(=O)c3ccsc3)C2)n1` yielded a Percent Effect of -2.88%. `CNC(=O)CN1CCCC12CCN(C(=O)c1ccc(F)cc1)CC2` was tested, and the Percent Effect was -5.42%. `CC(C)c1nccn1C1CCCN(C(=O)c2cnn(C)c2C2CC2)C1` (stereo not given) showed a Percent Effect of -1.74%. Work on `COCCN(CCc1ccccc1)Cc1nc2c(cnn2C)c(=O)[nH]1` yielded a Percent Effect of 1.95%. In the case of `O=C1CC2(CCN(CCO)CC2)CN1Cc1cc(F)cc(F)c1`, the Percent Effect is reported as -2.67%. `CN(C)CCN1C(=O)CCC12CCN(C(=O)c1cccnc1)CC2` showed a Percent Effect of -0.637%. Molecule `CC(C)c1nc(C(=O)N2CCOCC2CC(=O)c2ccco2)c[nH]1` (stereo not given) has a Percent Effect of -0.629%. For `CC1CCN(S(=O)(=O)NCCCn2cncn2)CC1`, the Percent Effect was -2.66%. `Cn1cc(C(=O)NC[C@@H]2OC[C@H]3CN(S(C)(=O)=O)CC[C@H]32)cn1` showed a Percent Effect of 0.41%. In the case of `Cc1cc2cc(C(=O)N3CC[C@H](O)[C@]4(CCCO4)C3)ccc2o1`, the Percent Effect is reported as 1.13%. For `Cn1cnnc1C1CCN(c2cncc(-n3cccn3)n2)CC1`, the Percent Effect was 0.324%. `Cc1ccc(C(=O)N(C)Cc2cc(Br)cs2)c(=O)[nH]1` was tested, and the Percent Effect was 0.749%. Molecule `Cc1cc(C)n(CC2CCCN2CC(=O)N(C)C)n1` (stereo not given) has a Percent Effect of -2.12%. `CN(C)C(=O)N1CCc2c(nnn2C)C1COCc1ccccc1` (stereo not given) showed a Percent Effect of 1.92%. For `COCC(=O)N1CCC2(CC1)CCN(Cc1ccccn1)C2=O`, the Percent Effect was 3.22%. In the case of `O=C(Cn1cc(C(=O)O)ccc1=O)Nc1ccc(F)cc1Cl`, the Percent Effect is reported as -8.57%. For `CCc1nc(CN(C)CC2CCN(CCO)CC2)no1`, the Percent Effect was -1.64%. In the case of `CCN1CCC2(CCC(=O)N2Cc2cccc(C)n2)CC1`, the Percent Effect is reported as -3.94%. Work on `CS(=O)(=O)c1ccc(CNC(=O)N2CCC(C(N)=O)C2)cc1` (stereo not given) yielded a Percent Effect of -1.49%. With `CN1CCCc2cc(CNC(=O)c3ccc(NC4CC4)nc3)ccc21` the Percent Effect was -3.1%. With `O=C1CC(c2ccccc2)c2c(n3ccsc3nc2=O)N1` (stereo not given) the Percent Effect was -1.74%. `CO[C@H]1CCN(S(=O)(=O)c2cn(C)cn2)[C@H]1Cc1cnn(C)c1` was tested, and the Percent Effect was 7.16%. For `CC(=O)c1cn(CCC(=O)NCCC(=O)O)c2ccccc12`, the Percent Effect was -4.27%. In the case of `CCCS(=O)(=O)c1ncc(CN2CCC(CO)CC2)n1CC1CCCO1` (stereo not given), the Percent Effect is reported as -5.1%. `Cc1cc(C)n(C2CCCN(C(=O)c3ccc(NC4CC4)nc3)C2)n1` (stereo not given) gave a Percent Effect of -1.9%. With `CS(=O)(=O)CCC(=O)NC1(c2cccc(Br)c2)CC1` the Percent Effect was 5.45%. `COCCNS(=O)(=O)c1cccc2c1CN(C(=O)c1ccccc1)CC2` was tested, and the Percent Effect was -2.79%. In the case of `COCC(=O)N1CCC2(CC1)COCCN2CCN(C)C`, the Percent Effect is reported as 3.2%. In the case of `Cn1ncc2c(NCCC34CCCN3CCC4)nc(C3CCCC3)nc21`, the Percent Effect is reported as 8.28%. `O=C(CCc1cccnc1)N1CCCC(n2cncn2)C1` (stereo not given) showed a Percent Effect of -2.66%. Molecule `Cn1cccc1C(=O)N1CCCN(CCCc2ccccc2)CC1` has a Percent Effect of 0.0912%. Molecule `Cc1cncc(C2CCCN(C(=O)c3ccc(C)[nH]c3=O)C2)n1` (stereo not given) has a Percent Effect of 0.25%. `Cc1ccc(Cn2ccc(NS(C)(=O)=O)n2)cc1` was tested, and the Percent Effect was 2.05%. Molecule `COc1ccc(C(=O)NS(=O)(=O)c2ccc(C#N)cc2C(F)(F)F)cc1` has a Percent Effect of -0.26%. With `CC(=O)Nc1nc(C(=O)Nc2ccc(F)cc2)cs1` the Percent Effect was -0.259%.

Source: ChEMBL document CHEMBL3988442, “University of Dundee, Small-Polar-MMV Screening Library” (2021)
